High-throughput results from PubChem BioAssay.
TRHR enhancer = TRH receptor (human) allosteric enhancement; 360,000 compounds, 0.66% hits; enhancement, % at 2 µM; TRHR cells, fluo-8 calcium fluorescence, EC20 TRH enhancement; in the data active = enhancement above about 30%; also: 0% is about no effect
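Enhancer read-out: after compound pinning and an initial kinetic agonist-mode read, an EC20 of TRH (10 nM final) was injected and fluo-8 calcium signal (Ex 480/Em 530) followed at 1 s/cycle for 100 cycles in TRHR-expressing cells.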
TRHR ag = TRH receptor (human) agonism; activation, % at 2 µM; TRHR cells, calcium flux fluo-8, FDSS agonist mode; P34981; 360,000 compounds, 0.18% hits; also: 0% is about no effect
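Steps: seed TRHR cells overnight; add fluo-8 no-wash Ca dye, RT 30 min–1.5 h; record 10 s baseline; pin-transfer compounds; monitor fluorescence 1 cycle/s for the agonist window. Calcium increases flag candidate agonists.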
D1 antag = antagonists of human D1 dopamine receptor. P21728. HEK293 TREx D1 cells, calcium flux, dopamine EC80; hits give low values. activity change, negative = inhibition, % at 10 µM. 360,000 compounds, 3.2% hits; in the data active = activity change below about -30%; also: % is scaled to controls: 0 for no effect and ±100 for the full control effect
Target sequence (P21728 whole entry, looked up): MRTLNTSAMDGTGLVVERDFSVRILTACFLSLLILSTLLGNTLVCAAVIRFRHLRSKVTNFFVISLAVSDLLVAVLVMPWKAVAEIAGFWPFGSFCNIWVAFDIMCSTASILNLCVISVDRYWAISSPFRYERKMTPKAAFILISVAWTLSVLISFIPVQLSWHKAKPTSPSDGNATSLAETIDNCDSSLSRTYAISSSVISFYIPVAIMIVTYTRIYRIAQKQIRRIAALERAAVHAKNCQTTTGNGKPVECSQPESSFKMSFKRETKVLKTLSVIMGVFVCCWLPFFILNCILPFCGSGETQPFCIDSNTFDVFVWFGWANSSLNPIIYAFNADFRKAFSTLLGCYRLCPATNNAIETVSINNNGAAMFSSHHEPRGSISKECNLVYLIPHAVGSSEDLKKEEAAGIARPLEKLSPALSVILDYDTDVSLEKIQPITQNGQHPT
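Tetracycline-induced HEK293 Trex D1 cells, force-coupled to calcium, dye-loaded; compounds added and read 180 s, then EC80 dopamine added and calcium flux tracked kinetically another 180 s.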
D1 ag = human D1 receptor agonism; 360,000 compounds, 1% hits; activation, % at 2 µM; P21728; HEK293 T-REx D1 cells, calcium flux, agonist mode; also: 0% is about no effect
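Tetracycline-induced HEK293 TREx D1 cells, force-coupled to calcium signalling, were dye-loaded with a no-wash calcium kit. Compound was pin-added after a 10 s baseline. Fluorescence was read kinetically at 1 cycle/s for 180 s, with calcium rises flagged as agonism.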
Glioma ERSR ind = induces the endoplasmic reticulum stress response in human glioma cells; U87-MG GRP78 promoter luciferase reporter, 16 h; Potency, µM, for the others: at the highest dose activation, actives largely listed as activators; 420,000 compounds, 0.02% hits; AID 602332; active = well fitted activation curve with a large enough effect; inconclusive = small, poorly fitted or top-dose-only effect; inactive = no such curve, though single readings can be large or run the other way; also: potency is read from the fitted curve at half-maximal effect; series mostly up to about 76 µM; % of control where 0% means no effect; nearly all actives have a fitted effect of over 35% in size
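ERSR induction read as luciferase luminescence (Bright-Glo, 10 min at room temperature) in stably transfected human U87-MG glioma cells exposed to compounds for 16 h, using GRP78 as sensor.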
D1 PAM = enhances dopamine response at the human D1 receptor. P21728. HEK293 TREx D1 cells, calcium flux, dopamine EC20 potentiation. potentiation, % at 10 µM. 360,000 compounds, 0.036% hits. AID 504651; in the data active = potentiation above about 30%; also: 0% is about no effect
An asterisk follows results filed as active; ? = inconclusive; nt = not tested or not shown. This is a sample that favours compounds with a hit; in the whole collection about 4% have one here. Rule as the data show it, unless noted: active = activation above about 30%; inactive = the rest.

SMILES	TRHR enhancer	TRHR ag	D1 antag	D1 ag	Glioma ERSR ind	D1 PAM
O=C(Nc1cnn(Cc2ccc(Cl)cc2Cl)c1)c1noc2c1CCc1ccccc1-2	5.1	35.3*	6.4	2.0	-2.1%	-1.6
CCOc1ccccc1Nc1sc(C(=O)c2ccccc2)c(N)c1S(=O)(=O)c1ccc(C)cc1	4.0	0.4	12.5	15.1	0.2%	1.6
COc1ccc(NC(=O)Nc2ccccc2OC)cc1	-0.7	-0.7	nt	0.0	9.1%	-2.3
COc1ccc(Nc2nc(N)c([N+](=O)[O-])c(N3CCCC3)n2)cc1	3.4	-0.4	8.1	3.8	1.1%	-6.0
CC(=O)Nc1ccc(N(C(=O)c2ccco2)C(C(=O)NC2CCCC2)c2ccc(N3CCOCC3)cc2)cc1 (configuration not stated)	35.2*	0.1	0.3	1.1	0.0%	-0.8
COc1ccccc1CNc1ncnc2sccc12	9.5	-0.7	-30.8*	31.0*	2.5%	-8.3
COc1ccc(CCN(C)C(=O)c2cc(S(=O)(=O)NCc3ccccc3)ccc2C)cc1OC	-1.9	-0.2	-8.2	0.8	-0.3%	-7.8
NC(=O)c1cc(Cl)cn(-c2ccccc2)c1=O	1.7	0.0	-47.8*	1.6	-2.1%	nt
O=[N+]([O-])c1ccc(C[n+]2ccccc2)cc1	-5.2	-0.3	8.0	2.2	-1.5%	-4.2
Cc1cccc(N2CCN(CCCNC(=O)c3ccc(NC(=O)C4=CSCCO4)cc3)CC2C)c1 (configuration not stated)	-6.1	0.3	-39.8*	17.7	-6.6%	-15.7
O=C(O)C(c1ccccc1)N1C(=O)/C(=C\c2ccc(-c3ccc(Br)cc3)o2)SC1=S (configuration not stated)	-7.9	13.9	68.1	66.2*	-0.5%	27.3
COc1ccc(Cc2nc3c4cnn(-c5ccccc5Br)c4ncn3n2)cc1	-7.6	0.0	-17.7	-0.3	nt	-3.0
CCn1ncc(CN2CCCC(C(=O)Nc3cccc(-c4cc5ccccc5[nH]4)c3)C2)c1C (configuration not stated)	3.9	1.3	-50.9*	90.6*	-3.0%	3.0
CCOC(=O)C1CCCN(C(=O)COc2ccccc2F)C1 (configuration not stated)	-3.0	-0.4	-63.6*	2.4	-4.0%	-5.0
Cc1ccc(C(=O)NNC(=S)NC(=O)c2ccc(Cl)cc2Cl)cc1	-7.8	32.2*	4.4	153.6*	4.5%	1.9
O=C(Cc1ccccc1)NNc1ccc2ccccc2c1	-1.7	-1.7	-49.2*	1.5	2.0%	10.4
Cc1nc2cc(-c3cccc(F)c3)nn2c(C)c1CCC(=O)NC(C)CCc1ccco1 (configuration not stated)	4.0	-0.2	-35.1*	5.2	-8.5%	nt
COc1ccc(NC(=O)CSc2nc(-c3cccs3)cc(C(F)(F)F)c2C#N)cc1	0.2	2.4	-3.0	13.9	-2.4%	1.5
CCOC(=O)c1c(S(=O)(=O)Nc2cccc(-c3ccno3)c2)c(C)n(C)c1C	16.3	-0.4	18.1	1.6	-0.2%	-7.5
COc1ccc(OCc2cc(C(=O)N3CCC(c4ccccc4)CC3)no2)c(Cl)c1	5.1	-1.5	-3.5	35.2*	0.6%	-5.2
COc1ccc(-c2nc3cc(NC(=O)COc4ccccc4C)ccc3o2)cc1	-3.3	1.4	-54.1*	9.5	nt	3.8
Cc1onc(-c2ccccc2)c1C(=O)N1CCCCCC1	11.8	-0.8	14.3	1.8	-1.6%	7.0
C=CCNC(=S)NNC(=O)CC12CC3CC(CC(C3)C1)C2	-26.0	0.2	-42.2*	0.6	-0.7%	-15.4
NS(=O)(=O)c1ccc(CCNC(=O)C(=O)c2cn(CC(=O)N3CCOCC3)c3ccccc23)cc1	34.4*	0.3	-4.7	0.6	-3.3%	2.8
CC(C)n1c(NCc2ccc(Cl)cc2)nc2ccccc21	39.5*	0.3	4.4	1.3	-3.8%	-0.3
SMILES	TRHR enhancer	TRHR ag	D1 antag	D1 ag	Glioma ERSR ind	D1 PAM
Clc1cccc(-n2ncc3c(NCCCN4CCOCC4)ncnc32)c1	0.6	-0.2	-77.2*	1.4	0.4%	3.0
O=C(NNC(=S)NC(=O)c1ccc(Br)cc1)c1ccc([N+](=O)[O-])cc1	-7.0	6.1	-3.9	10.4	4.4%	-0.5
COc1ccc(S(=O)(=O)c2cn(Cc3ccccc3)c3ccc(OC)cc3c2=O)cc1	-5.5	-1.4	2.0	10.2	-3.2%	3.0
CC(C)c1ccc(N(C(=O)c2snc(C(N)=O)c2N)C(C(=O)NCC2CCCO2)c2ccc(N(C)C)cc2)cc1 (configuration not stated)	2.7	0.2	48.1	57.0*	-5.9%	2.6
O=[N+]([O-])c1ccc(N2CCN(c3ccc(F)cc3)CC2)nc1	-5.9	0.9	-19.8	1.2	0.9%	-1.9
CN1CCN(c2ncnc3ccc(-c4ccccc4Cl)cc23)CC1	nt	nt	nt	nt	-5.0%	nt
Cc1cc2oc(=O)cc(CN3CCN(Cc4ccccc4)CC3)c2cc1Cl	-3.8	-0.3	-0.9	5.9	-3.3%	1.0
O=C(COc1ccc2ccc(=O)oc2c1)Nc1ccc(CCO)cc1	-3.3	0.0	-49.4*	2.5	5.3%	-3.0
CCCCOc1ccc(C(=O)N/C(=C/C=C/c2ccccc2)C(=O)NC)cc1	-0.8	4.0	4.1	3.0	5.9%	-15.4
COC(=O)C1=C(C)N(Cc2ccccc2)C(=NCC(C)C)N[C@H]1c1cccc(C(F)(F)F)c1	nt	nt	nt	nt	-13.2%	nt
CCCN1C(=O)CC(c2ccco2)Sc2ccccc21 (configuration not stated)	-1.9	0.1	-18.0	0.5	-6.3%	-11.3
Fc1ccc(CCNC(=S)Nc2ccc(F)c(Cl)c2)cc1	-7.0	1.1	-31.7*	12.5	-5.6%	-1.7
COC(=O)c1ccc(CSc2nnc(Nc3ccc(OC)cc3)s2)o1	-2.2	-0.6	-30.5*	-0.8	?	-2.0
COc1ccccc1CNC(=O)C(C)n1c(=O)cc(-c2ccccc2)c2c(C)nn(C)c21 (configuration not stated)	-25.5	0.0	-1.1	2.4	-2.3%	-2.2
CCCCN(Cc1ccccc1)S(=O)(=O)c1cc(Br)cc2c1N(C(C)=O)C(C)C2 (configuration not stated)	-2.8	0.5	-1.4	3.8	-4.7%	-3.6
Cc1ccc(OCCN2CCCC2)cc1	33.0*	0.0	-0.4	1.0	-3.2%	-0.9
N#Cc1nc(Cc2ccccc2)oc1NCc1ccccc1Cl	9.7	-1.4	-36.7*	8.6	2.0%	-5.4
COC(=O)c1sc2cccc(F)c2c1S(=O)(=O)NC(C)c1ccccc1 (configuration not stated)	1.2	-0.4	8.4	3.4	-3.3%	-2.5
O=C(CSc1nc(C2CCCCC2)nc2ccccc12)NCc1ccc2c(c1)OCO2	-2.4	0.6	-46.2*	4.9	-6.2%	-3.0
CCN(CC(=O)Nc1c(F)cccc1F)C(=O)Cc1ccc2c(c1)OCCO2	-6.4	0.2	-24.9	0.1	-1.5%	-2.4
Cc1cccc(NC(=O)c2ccc(F)c(S(=O)(=O)NCc3ccco3)c2)c1	-1.6	-0.2	4.4	6.9	-2.0%	11.0
